High-throughput results (PubChem BioAssay)
VDR inhibitor: blocks the human vitamin D receptor; P11473; VDR-SRC2-3 peptide fluorescence polarization, 2 h; Potency, µM, most hits filed as inhibitors; 400,000 tested, 0.93% active
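Inhibition of the VDR/SRC2-3 peptide interaction is quantified by fluorescence polarization. Compounds (23 nl, pintool) incubate with the reagents for 2 hours at ambient room temperature.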
TDP1 inh: inhibitors of human tyrosyl-DNA phosphodiesterase TDP1. Q9NUW8. recombinant TDP1, AlphaScreen DNA substrate cleavage. Potency, µM (series often up to 130 µM), most hits filed as inhibitors. 350,000 tested, 0.28% active. AID 485290; note: nearly all actives have a fitted effect of over 40% in size
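Recombinant E. coli-expressed Tdp1 (1 nM) preincubated with compound 15 min at RT, then 5'-biotin/3'-phosphotyrosine-FITC DNA substrate (15 nM) added for 5 min. AlphaScreen beads (10 ug/ml) added, 10 min RT; tyrosine-FITC cleavage read as signal loss.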
TDP1 cell CPT: DT40-hTDP1 cell growth loss with CPT; chicken DT40 Tdp1-/-;hTDP1 cells + 20 nM CPT, ATP luminescence, 48 h; Potency, µM (top dose mostly 46.2 µM), most hits filed as inhibitors; 420,000 tested, 12% active; AID 686979; note: nearly all actives have a fitted effect of over 55% in size
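Cell growth measured by CellTiter-Glo luminescence after a minimum 48 h, 37 C compound exposure with 20 nM CPT in Tdp1-knockout DT40 cells stably expressing hTDP1, seeded 400/well; qHTS titration format.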
PLK1 PBD block: PLK1 (human) polo-box domain binding inhibition | AID 720504 | Potency, µM, most hits filed as inhibitors | P53350 | Plk1 PBD binding of FITC phosphopeptide, fluorescence polarization | 360,000 tested, 2.8% active; note: series mostly up to about 57 µM; nearly all actives have a fitted effect of over 65% in size
Target sequence (P53350 whole entry, looked up, the tested form may be a part): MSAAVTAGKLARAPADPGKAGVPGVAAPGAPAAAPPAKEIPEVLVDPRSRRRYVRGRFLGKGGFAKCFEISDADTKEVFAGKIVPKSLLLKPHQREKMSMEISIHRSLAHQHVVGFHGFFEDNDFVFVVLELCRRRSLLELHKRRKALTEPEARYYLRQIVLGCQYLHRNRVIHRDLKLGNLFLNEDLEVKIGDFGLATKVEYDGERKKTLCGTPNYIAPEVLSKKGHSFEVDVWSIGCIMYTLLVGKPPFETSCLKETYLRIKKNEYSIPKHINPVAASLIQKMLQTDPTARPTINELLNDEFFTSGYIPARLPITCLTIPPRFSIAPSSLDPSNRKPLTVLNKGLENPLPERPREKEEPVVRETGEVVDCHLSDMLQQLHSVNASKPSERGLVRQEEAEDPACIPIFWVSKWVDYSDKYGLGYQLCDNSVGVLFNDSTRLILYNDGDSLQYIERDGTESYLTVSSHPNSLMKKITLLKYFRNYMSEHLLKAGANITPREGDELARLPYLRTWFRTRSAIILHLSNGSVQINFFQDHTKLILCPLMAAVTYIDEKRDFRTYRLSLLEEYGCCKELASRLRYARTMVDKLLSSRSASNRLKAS
TDP1 cell noCPT: qHTS for Inhibitors of human tyrosyl-DNA phosphodiesterase 1 (TDP1): qHTS in cells in absence of CPT; DT40 Tdp1-/- hTDP1 cells, no CPT, ATP luminescence, 48 h; 420,000 tested, 15% active; AID 686978, 2013; Potency, µM (titrated, usually from 46.2 µM), hits mostly inhibitors; note: nearly all actives have a fitted effect of over 55% in size
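A cellular qHTS used chicken DT40 cells lacking endogenous Tdp1 but carrying stably transfected human TDP1. Compounds were applied without camptothecin, and cell growth kinetics were judged by ATP-dependent luminescence after ≥48 hr.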
GCN5L2 inh: blocks human GCN5L2 histone acetyltransferase | GCN5L2 HAT assay, ThioGlo1 CoA-SH fluorescence | Potency, µM (top dose mostly 58.9 µM), hits mostly inhibitors | 390,000 tested, 0.21% active
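Enzyme at 20nM final was mixed with library compounds for 15 min at room temperature. Peptide H3(1-25) at 75uM, acetyl-CoA at 70uM and ThioGlo1 at 50uM were then added. Plates were read immediately and after 20 min (Ex340nm/Em540nm).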
Numbers stand for hits; – = inactive; ? = inconclusive; · = no result given. Rows were chosen to be rich in hits. Some 18% of all compounds tested hit in one or more screens of this group. Calls come from the whole dose curve; as a rule, active = well fitted curve in the direction sought with a large enough effect; inconclusive = small, poorly fitted or top-dose-only effect, or another doubt; inactive = no such curve, though single readings can be large; an effect the other way counts as inactive or inconclusive.

SMILES | VDR inhibitor | TDP1 inh | TDP1 cell CPT | PLK1 PBD block | TDP1 cell noCPT | GCN5L2 inh
CC1=NN(C(=O)Cc2ccc([N+](=O)[O-])cc2)C(O)(c2cccnc2)C1 (centres undefined) | – | – | 18.4µM | – | ? | –
CC1(C(=O)NCc2ccncc2)Cc2c(-c3cccc(C(F)(F)F)c3)ccnc2O1 (centres undefined) | · | · | ? | – | ? | ·
COc1ccc(-n2c(=O)c(C)nc3cnc(Nc4ccccc4)nc32)cc1 | – | · | ? | · | ? | –
COc1ccc(OC)c2[nH]c(C(=O)N/N=C/c3ccccc3O)cc12 | – | · | 5.2µM | – | 3.7µM | –
C[C@@H]1CN([C@H](C)CO)C(=O)CCCn2nncc2CO[C@@H]1CN(C)C(=O)Nc1ccc2c(c1)OCO2 | · | · | – | – | – | ·
CCOC(=O)c1cc(NC(=O)c2ccccc2)c(=O)n2c1oc1ccccc12 | – | – | – | – | ? | –
Cc1ccc(C)c(N2C(=O)N(Cc3ccccc3C)c3ccccc3S2(=O)=O)c1 | – | – | 18µM | · | 29µM | –
O=C1C2C(c3cccc(/C=C/c4ccccc4)c3)CC=CC2C(c2ccc3ccccc3c2)N1Cc1ccccc1 (centres undefined) | – | – | ? | – | 16µM | –
S=C(NCC1CCCO1)N1CCN(c2ccccc2)CC1 (centres undefined) | – | – | – | – | – | –
Cc1ccc(NC(=O)C2CCCN(S(=O)(=O)c3c(C)noc3C)C2)c(Br)c1 (centres undefined) | – | – | 20.6µM | – | ? | –
COc1ccc(-c2[nH]ncc2CN2CCCC(C(=O)c3cccc(OC)c3)C2)cc1 (centres undefined) | – | – | – | – | – | ?
O=C(NC1CCCCC1)c1cnn2c1NC(=C1CC1)C=C2C(F)F | – | · | ? | · | ? | ·
Cc1cccc(C(=O)OCC(=O)NN2C(=O)NC3(CCC(C)CC3)C2=O)c1O (centres undefined) | – | · | – | – | – | –
COc1ccc(C(c2c(O)nc[nH]c2=O)c2c(O)nc[nH]c2=O)cc1 | – | – | – | – | – | –
CCCSCCCNC(=O)C1CCN(C(=O)c2cnn(-c3ccccc3)c2-n2cccc2)CC1 | – | – | 18.4µM | · | ? | –
Cc1cc2c(cc1C)C(c1cc(Br)ccc1F)CC(=O)N2 (centres undefined) | – | – | ? | – | 16.4µM | –
Cc1occc1C(=O)Nc1cccc([N+](=O)[O-])c1 | 22.4µM | – | – | – | – | –
CCCN(CCC)C(=O)Cn1c(=O)n(-c2ccc(OC)cc2OC)c(=O)c2c3c(sc21)CCC3 | – | – | – | · | ? | –
O=C1C=C(c2ccc(-c3ccccc3)cc2)C[C@@H](c2ccc(F)cc2)C1 | ? | – | 18µM | – | ? | –
CCOC(=O)c1[nH]c(C)c(CCC(=O)N2CCN(c3ccc(Cl)cc3)CC2)c1C | – | – | ? | · | 23µM | –
Cc1ccc(C)c(N2CCN(S(=O)(=O)c3ccc4c(c3)C(C)(C)C(=O)N4C)CC2)c1 | – | · | ? | – | 23µM | ?
CCCCOc1cccc(/C=N/NC(=O)c2csc(C)c2C)c1 | – | – | ? | – | 23.1µM | –
O=C(Cc1ccccc1)NCc1ccc(-n2cccc2)cc1 | – | – | 3.3µM | ? | 3.7µM | –
CCNC(=O)NC(=O)COC(=O)c1cccc(S(=O)(=O)N2CC3(C)CC2CC(C)(C)C3)c1 (centres undefined) | – | · | – | – | – | –
O=S(=O)(c1ccccc1)N1CCN=C1SCc1c(F)cccc1Cl | – | – | 13µM | – | ? | ?
SMILES | VDR inhibitor | TDP1 inh | TDP1 cell CPT | PLK1 PBD block | TDP1 cell noCPT | GCN5L2 inh
COc1ccc(NC(=O)c2ccc3c(c2)CCN3S(=O)(=O)c2ccc(C)cc2)cc1Cl | – | – | – | · | – | –
COc1ccc(NCc2nnc(SCC(=O)Nc3nc(-c4ccccc4)cs3)n2-c2ccccc2)cc1 | – | – | 4.6µM | – | 23µM | –
CC(=O)N1CC2(CC(c3ccccc3F)=NO2)CN1c1ccc(Cl)cc1 (centres undefined) | · | · | ? | – | ? | ·
O=C1/C(=C/c2ccc([N+](=O)[O-])cc2)CCc2ccccc21 | · | · | · | · | · | –
CNc1nc(SC)nc2ccccc12 | – | – | – | – | ? | –
CC(C)(C)C(=O)c1c(N)[nH]c(C(=O)c2ccccc2)c1-c1ccc(Cl)cc1Cl | · | · | ? | – | ? | ·
O=C(Nc1ccc(CN2CCOCC2)cc1)c1ccc(-c2cccc([N+](=O)[O-])c2)o1 | – | – | 20.6µM | – | 16.4µM | –
Cn1ncc2c(N3CCN(c4ccccc4F)CC3)ncnc21 | – | – | ? | – | 23.1µM | –
Cc1ccc(NC(=O)CCC(=O)NNC(=O)Nc2cccc(Cl)c2)c(C)c1 | – | – | – | – | – | ?
O=c1[nH]c(-c2ccccc2)nc2sc(-c3ccccc3)cc12 | – | – | 10µM | – | 6.5µM | –
CCOc1ccc(OCC)c(NC(=O)C2CCCN(S(=O)(=O)c3cc(Br)cc4c3N(C(=O)CC)CC4)C2)c1 (centres undefined) | – | – | ? | · | ? | –
CC(=O)C(=Cc1ccccc1)c1ccccc1 | · | · | ? | – | – | ·
CCS(=O)(=O)c1ccc(N=Nc2ccc(O)c3ncccc23)c(OC)c1 | – | – | 1.8µM | – | 1.3µM | –
CS(=O)(=O)Nc1cccc(-c2cc(NCc3ccccc3)ncn2)c1 | – | · | – | · | – | –
O=C(NCc1cccnc1)c1ccc(S(=O)(=O)N2CCCCC2)cc1 | – | – | ? | ? | ? | –
